About 2,000 (36%) of roughly 5,500 compounds were called active. Not shown: some 18% with an inconclusive outcome. Cut-off read from the data, not from the text of the source: active = normalized growth mostly below about 0.91 (no sharp cut-off); inconclusive = no clear call, values can overlap the other calls; inactive = mostly above about 0.92. Some of the results follow.
Assay: chemical genetic growth profiling, strain panel (AID 1159580);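 note: tested at 20 µM; growth read once vehicle control cultures reached saturation at 30 °C; 1 = growth at the plate median or of vehicle wells; lower values mean less growth of the strain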
Conditions: growth OD

Measured: normalized growth

Nc1ccc(S(=O)(=O)Nc2nccs2)cc1
inactive: S. cerevisiae deletion strains, locus YJR075W, strain HOC1, active compounds read low 1.01 | S. cerevisiae deletion strains, locus YKL009W, strain mrt4, active compounds read low 0.999 | S. cerevisiae deletion strains, locus YKL068W, active compounds read low 0.99 | S. cerevisiae deletion strains, locus YKL085W, strain MDH1 (second series), active compounds read low 0.99 | S. cerevisiae deletion strains, locus YKL085W, strain MDH1, active compounds read low 0.99 | S. cerevisiae deletion strains, locus YKL160W, strain elf1, active compounds read low 1.02 | S. cerevisiae deletion strains, locus YKL190W, strain CNB1, active compounds read low 1.01 | S. cerevisiae deletion strains, locus YKR001C, strain vps1, active compounds read low 1.02 | S. cerevisiae deletion strains, locus YKR026C, strain gcn3, active compounds read low 1.01 | S. cerevisiae deletion strains, locus YKR091W, strain srl3, active compounds read low 1.01 | S. cerevisiae deletion strains, locus YLL001W, strain dnm1, active compounds read low 1.02 | S. cerevisiae deletion strains, locus YLL026W, active compounds read low 1.02 | S. cerevisiae deletion strains, locus YLL041C, strain sdh2, active compounds read low 1.01 | S. cerevisiae deletion strains, locus YLR027C, strain aat2, active compounds read low 1.02 | S. cerevisiae deletion strains, locus YLR039C, strain RIC1, active compounds read low 1.04 | S. cerevisiae deletion strains, locus YLR058C, strain SHM2, active compounds read low 1.01 | S. cerevisiae deletion strains, locus YLR102C, strain apc9, active compounds read low 0.995 | S. cerevisiae deletion strains, locus YLR113W, strain HOG1, active compounds read low 1.02 | S. cerevisiae deletion strains, locus YLR221C, strain rsa3, active compounds read low 1 | S. cerevisiae deletion strains, locus YLR258W, strain gsy2, active compounds read low 1.01 | S. cerevisiae deletion strains, locus YLR262C, strain YPT6 (second series), active compounds read low 1.03 | S. cerevisiae deletion strains, locus YLR262C, strain YPT6, active compounds read low 1.05 | S. cerevisiae deletion strains, locus YLR268W, strain sec22, active compounds read low 0.948 | S. cerevisiae deletion strains, locus YLR320W, strain mms22, active compounds read low 0.992 | S. cerevisiae deletion strains, locus YLR330W, strain CHS5, active compounds read low 1.01 | S. cerevisiae deletion strains, locus YLR342W, strain FKS1 (second series), active compounds read low 1.03 | S. cerevisiae deletion strains, locus YLR342W, strain FKS1, active compounds read low 1.01 | S. cerevisiae deletion strains, locus YLR357W, strain rsc2, active compounds read low 1.02 | S. cerevisiae deletion strains, locus YLR370C, strain arc18, active compounds read low 1.02 | S. cerevisiae deletion strains, locus YLR371W, strain rom2, active compounds read low 0.996 | S. cerevisiae deletion strains, locus YLR384C, strain iki3, active compounds read low 1.02 | S. cerevisiae deletion strains, locus YLR418C, strain cdc73, active compounds read low 0.997 | S. cerevisiae deletion strains, locus YML016C, strain PPZ1, active compounds read low 1.01 | S. cerevisiae deletion strains, locus YML032C, strain rad52, active compounds read low 0.98 | S. cerevisiae deletion strains, locus YML120C, strain ndi1, active compounds read low 1.02 | S. cerevisiae deletion strains, locus YML124C, strain tub3, active compounds read low 0.997 | S. cerevisiae deletion strains, locus YMR058W, strain fet3, active compounds read low 1.02 | S. cerevisiae deletion strains, locus YMR078C, strain ctf18, active compounds read low 0.994 | S. cerevisiae deletion strains, locus YMR125W, strain sto1, active compounds read low 1 | S. cerevisiae deletion strains, locus YMR129W, active compounds read low 1.01 | S. cerevisiae deletion strains, locus YMR205C, strain PFK2, active compounds read low 1 | S. cerevisiae deletion strains, locus YMR223W, strain ubp8, active compounds read low 1.01 | S. cerevisiae deletion strains, locus YMR231W, strain pep5, active compounds read low 1.01 | S. cerevisiae deletion strains, locus YMR263W, strain SAP30, active compounds read low 1.01 | S. cerevisiae deletion strains, locus YMR307W, strain GAS1, active compounds read low 0.995 | S. cerevisiae deletion strains, locus YNL067W, strain RPL9B, active compounds read low 1.02 | S. cerevisiae deletion strains, locus YNL071W, strain lat1, active compounds read low 1.01 | S. cerevisiae deletion strains, locus YNL128W, strain TEP1, active compounds read low 1.01 | S. cerevisiae deletion strains, locus YNL153C, strain GIM3, active compounds read low 1 | S. cerevisiae deletion strains, locus YNL183C, strain NPR1, active compounds read low 0.948 | S. cerevisiae deletion strains, locus YNL209W, strain ssb2, active compounds read low 1.02 | S. cerevisiae deletion strains, locus YNL233W, strain BNI4, active compounds read low 0.99 | S. cerevisiae deletion strains, locus YNL248C, strain rpa49, active compounds read low 0.998 | S. cerevisiae deletion strains, locus YNL250W, strain rad50, active compounds read low 0.989 | S. cerevisiae deletion strains, locus YNL271C, strain bni1, active compounds read low 0.992 | S. cerevisiae deletion strains, locus YNL298W, strain CLA4, active compounds read low 1 | S. cerevisiae deletion strains, locus YNL307C, strain MCK1, active compounds read low 0.995 | S. cerevisiae deletion strains, locus YNL322C, strain KRE1 (second series), active compounds read low 1.02 | S. cerevisiae deletion strains, locus YNL322C, strain KRE1, active compounds read low 1.01 | S. cerevisiae deletion strains, locus YNR049C, strain mso1, active compounds read low 1.01 | S. cerevisiae deletion strains, locus YNR052C, strain pop2, active compounds read low 1 | S. cerevisiae deletion strains, locus YOL006C, strain TOP1, active compounds read low 1.01 | S. cerevisiae deletion strains, locus YOL012C, strain htz1 1.03 | S. cerevisiae deletion strains, locus YOL147C, strain pex11, active compounds read low 0.992 | S. cerevisiae deletion strains, locus YOR001W, strain rrp6, active compounds read low 1.03 | S. cerevisiae deletion strains, locus YOR061W, strain CKA2, active compounds read low 1.01 | S. cerevisiae deletion strains, locus YOR069W, strain VPS5, active compounds read low 1.01 | S. cerevisiae deletion strains, locus YOR070C, strain gyp1, active compounds read low 1 | S. cerevisiae deletion strains, locus YOR080W, strain dia2, active compounds read low 1.01 | S. cerevisiae deletion strains, locus YOR083W, strain WHI5, active compounds read low 0.98 | S. cerevisiae deletion strains, locus YOR106W, strain vam3, active compounds read low 1.04 | S. cerevisiae deletion strains, locus YOR136W, strain idh2, active compounds read low 0.993 | S. cerevisiae deletion strains, locus YOR144C, strain elg1, active compounds read low 1 | S. cerevisiae deletion strains, locus YOR184W, strain ser1, active compounds read low 1 | S. cerevisiae deletion strains, locus YOR231W, strain MKK1, active compounds read low 1.05 | S. cerevisiae deletion strains, locus YOR265W, strain rbl2, active compounds read low 1.02 | S. cerevisiae deletion strains, locus YOR270C, strain vph1, active compounds read low 1.03 | S. cerevisiae deletion strains, locus YOR290C, strain snf2, active compounds read low 0.997 | S. cerevisiae deletion strains, locus YOR316C, strain cot1, active compounds read low 0.999 | S. cerevisiae deletion strains, locus YPL051W, strain arl3, active compounds read low 1.02 | S. cerevisiae deletion strains, locus YPL055C, strain LGE1, active compounds read low 1.02 | S. cerevisiae deletion strains, locus YPL078C, strain atp4, active compounds read low 1.02 | S. cerevisiae deletion strains, locus YPL106C, strain sse1, active compounds read low 1.03 | S. cerevisiae deletion strains, locus YPL240C, strain hsp82, active compounds read low 1.03 | S. cerevisiae deletion strains, locus YPL241C, strain CIN2, active compounds read low 1.01 | S. cerevisiae deletion strains, locus YPL256C, strain CLN2, active compounds read low 1.02 | S. cerevisiae deletion strains, locus YPR119W, strain clb2, active compounds read low 0.992 | S. cerevisiae deletion strains, locus YPR141C, strain kar3, active compounds read low 0.996 | S. cerevisiae deletion strains, locus YPR163C, strain tif3, active compounds read low 1 | S. cerevisiae deletion strains, locus YPR167C, strain met16, active compounds read low 1 | S. cerevisiae deletion strains, strain wtn01, active compounds read low 0.997 | S. cerevisiae strains, strain wild type, active compounds read low 0.997
